{
  "source": "the supplement of paper PMC8975748",
  "note": "Counter-ions that a name gives are not always drawn. ± gives the standard deviation of the averaged measurements.",
  "data": [
    {"tested_on": "Saccharomyces cerevisiae BY4741 SeMeCo community", "test": "mean cell size (pixel area) (pixels); higher = larger cells", "settings": "10 µM; 24 h; SM minimal medium", "summary_of_the_method": "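A Saccharomyces cerevisiae BY4741 community carrying four plasmids, each with a fluorescent marker and each complementing one auxotrophy, was exposed for 24 h to drug at a final 10 µM in SM medium in acoustically predosed 384-well plates. The overnight preculture (OD600 = 1.0) was diluted to OD600 = 0.3 before 70 µl was added per well. Cells were then fixed with paraformaldehyde, imaged by automated confocal microscopy and analysed in Harmony to derive mean cell pixel area per well, averaged over 3 replicates. Same SeMeCo high-content imaging drug screen: Selleck FDA-approved drugs at 10 µM, 24 h in SM medium, 384-well plates, 3 replicates.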", "values": [
      {"smiles": "CCCCCOc1ccc(-c2ccc(-c3ccc(C(=O)N[C@H]4C[C@@H](O)[C@@H](O)NC(=O)[C@@H]5[C@@H](O)[C@@H](C)CN5C(=O)[C@H]([C@@H](C)O)NC(=O)[C@H]([C@H](O)[C@@H](O)c5ccc(O)cc5)NC(=O)[C@@H]5C[C@@H](O)CN5C(=O)[C@H]([C@@H](C)O)NC4=O)cc3)cc2)cc1", "mean cell size": "12.6 ± 0.25"},
      {"smiles": "O=C(O)c1cc(-c2ccc(F)cc2F)ccc1O", "note": "[Diflunisal]", "mean cell size": "13.1 ± 0.14"},
      {"smiles": "C[C@@H]1[C@H](O)[C@@H](C)/C=C/C=C/C=C/C=C/C=C/C=C/C=C/[C@H](O[C@@H]2O[C@H](C)[C@@H](O)[C@H](N)[C@@H]2O)C[C@@H]2O[C@](O)(C[C@@H](O)C[C@@H](O)[C@H](O)CC[C@@H](O)C[C@@H](O)CC(=O)O[C@H]1C)C[C@H](O)[C@H]2C(=O)O", "note": "[Amphotericin B]", "mean cell size": "9.69 ± 0.22"},
      {"smiles": "CO/N=C(\\C(=O)N[C@@H]1C(=O)N2C(C(=O)O)=CCS[C@H]12)c1csc(N)n1", "note": "[Ceftizoxime sodium]", "mean cell size": "12.3 ± 0.25"},
      {"smiles": "CC(C)(O/N=C(\\C(=O)N[C@@H]1C(=O)N2C(C(=O)[O-])=C(C[n+]3ccccc3)CS[C@H]12)c1csc(N)n1)C(=O)O", "note": "[Ceftazidime]", "mean cell size": "12 ± 0.14"},
      {"smiles": "C[C@@H]1C/C=C/C=C/C=C/C=C/[C@H](O[C@@H]2O[C@H](C)[C@@H](O)[C@H](N)[C@@H]2O)C[C@@H]2O[C@](O)(C[C@@H](O)C[C@H]3O[C@@H]3/C=C/C(=O)O1)C[C@H](O)[C@H]2C(=O)O", "note": "[Natamycin]", "mean cell size": "12.31 ± 0.094"},
      {"smiles": "COCCCN1CCC(NC(=O)c2cc(Cl)c(N)c3c2OCC3)CC1", "note": "[Prucalopride]", "mean cell size": "12.6 ± 0.1"},
      {"smiles": "CCOc1cc(NC(C)=O)ccc1C(=O)OC", "note": "[Ethopabate]", "mean cell size": "12.6 ± 0.26"},
      {"smiles": "CN(C)CCN1C(=O)c2cccc3cc(N)cc(c23)C1=O", "note": "[Amonafide]", "mean cell size": "12.29 ± 0.1"},
      {"smiles": "COc1ccnc(C[S+]([O-])c2nc3cc(OC(F)F)ccc3[nH]2)c1OC", "note": "(centres undefined) [Pantoprazole sodium]", "mean cell size": "12.5 ± 0.28"},
      {"smiles": "CC(C)(C)C(=O)C(Oc1ccc(Cl)cc1)n1ccnc1", "note": "(centres undefined) [Climbazole]", "mean cell size": "11.3 ± 0.047"},
      {"smiles": "COc1cc(N)c(Cl)cc1C(=O)NC1CCN(CCCOc2ccc(F)cc2)CC1OC", "note": "(centres undefined) [Cisapride]", "mean cell size": "12 ± 0.14"},
      {"smiles": "COc1ccc2[nH]c([S+]([O-])Cc3ncc(C)c(OC)c3C)nc2c1", "note": "(centres undefined) [Omeprazole]", "mean cell size": "12.3 ± 0.19"},
      {"smiles": "O=C1CCc2cc(OCCCCc3nnnn3C3CCCCC3)ccc2N1", "note": "[Cilostazol]", "mean cell size": "12.32 ± 0.082"},
      {"smiles": "NC12CC3CC(CC(C3)C1)C2", "note": "[Amantadine HCl]", "mean cell size": "12.6 ± 0.17"},
      {"smiles": "CO/N=C(\\C(=O)N[C@@H]1C(=O)N2C(C(=O)OCOC(=O)C(C)(C)C)=C(/C=C\\c3scnc3C)CS[C@H]12)c1csc(N)n1", "note": "[Cefditoren Pivoxil]", "mean cell size": "12.3 ± 0.23"},
      {"smiles": "O=C1c2cccc3c2[C@H](CCC3)CN1[C@@H]1CN2CCC1CC2", "note": "[Palonosetron HCl]", "mean cell size": "11.92 ± 0.064"},
      {"smiles": "C[C@]12CC[C@@H]3c4ccc(O)cc4CC[C@H]3[C@@H]1CC[C@@H]2OC(=O)CCC1CCCC1", "note": "[Estradiol Cypionate]", "mean cell size": "12.4 ± 0.13"},
      {"smiles": "COc1ccc2c(c1)c(CC(=O)O)c(C)n2C(=O)c1ccc(Cl)cc1", "note": "[Indomethacin]", "mean cell size": "12.29 ± 0.12"},
      {"smiles": "O=C(O)Cc1ccccc1Nc1c(Cl)cccc1Cl", "note": "[Diclofenac Diethylamine]", "mean cell size": "12.66 ± 0.1"},
      {"smiles": "Clc1ccccc1C(c1ccccc1)(c1ccccc1)n1ccnc1", "note": "[Clotrimazole]", "mean cell size": "11.89 ± 0.097"},
      {"smiles": "C[C@@H](O)[C@H]1C(=O)N2C(C(=O)OCOC(=O)C(C)(C)C)=C(SC3CN(C4=NCCS4)C3)[C@H](C)[C@H]12", "note": "[Tebipenem Pivoxil]", "mean cell size": "12.4 ± 0.16"},
      {"smiles": "COC(=O)C1=C(C)NC(C)=C(C(=O)OCC(C)C)C1c1ccccc1[N+](=O)[O-]", "note": "(centres undefined) [Nisoldipine]", "mean cell size": "12.2 ± 0.14"},
      {"smiles": "NC(=O)Cc1cccc(C(=O)c2ccccc2)c1N", "note": "[Nepafenac]", "mean cell size": "12.3 ± 0.27"},
      {"smiles": "CN1C2CCCC1CC(NC(=O)c1nn(C)c3ccccc13)C2", "note": "(centres undefined) [Granisetron]", "mean cell size": "12.3 ± 0.14"},
      {"smiles": "CN(C)C[C@@H]1CCn2cc(c3ccccc32)C2=C(C(=O)NC2=O)c2cn(c3ccccc23)CCO1", "mean cell size": "12.64 ± 0.084"},
      {"smiles": "Cc1ccc(-c2ncc(Cl)cc2-c2ccc(S(C)(=O)=O)cc2)cn1", "note": "[Etoricoxib]", "mean cell size": "12.4 ± 0.17"},
      {"smiles": "Cc1ccc(Sc2ccccc2N2CCNCC2)c(C)c1", "mean cell size": "12.22 ± 0.086"},
      {"smiles": "CN(C)CCCN1c2ccccc2Sc2ccccc21", "note": "[Promazine hydrochloride]", "mean cell size": "12.5 ± 0.15"},
      {"smiles": "CN(C)CCn1nnnc1SCC1=C(C(=O)O)N2C(=O)[C@@H](NC(=O)Cc3csc(N)n3)[C@H]2SC1", "note": "[Cefotiam hydrochloride]", "mean cell size": "12.24 ± 0.031"},
      {"smiles": "CN(C)CC(c1ccc(O)cc1)C1(O)CCCCC1", "note": "(centres undefined) [Desvenlafaxine]", "mean cell size": "12.4 ± 0.27"},
      {"smiles": "Cc1ncc([N+](=O)[O-])n1CCOC(=O)c1ccccc1", "note": "[Metronidazole Benzoate]", "mean cell size": "12.382 ± 0.0058"},
      {"smiles": "O=C1C(CC[S+]([O-])c2ccccc2)C(=O)N(c2ccccc2)N1c1ccccc1", "note": "(racemic) [(+/-)-Sulfinpyrazone]", "mean cell size": "12.5 ± 0.2"},
      {"smiles": "COc1ccccc1OCC(O)CN1CCN(CC(=O)Nc2c(C)cccc2C)CC1", "note": "(centres undefined) [Ranolazine 2HCl]", "mean cell size": "12.35 ± 0.013"}
    ]}
  ]
}
